Reference: PubChem BioAssay AID1159580 (chemical genetic matrix, 2015)
Several values for one entry are separate records, joined by “and”; a condition that tells them apart may be missing. Equal entries are not always repeated. The campaign covered roughly 5,500 compounds. About 2,000 (36%) were called active. Roughly 18% stayed inconclusive and do not appear here. No stated cut-off is given here; in the data, active means normalized growth mostly below about 0.91 (no sharp cut-off); inconclusive means no clear call, values can overlap the other calls; inactive means mostly above about 0.92. The list shows a part of the results.

Assay: chemical genetic growth profiling, strain panel (AID 1159580);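 further: tested at 20 µM; growth read once vehicle control cultures reached saturation at 30 °C; 1 = growth at the plate median or of vehicle wells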
Conditions: S. cerevisiae deletion strains, growth OD

Measured: normalized growth

NCCc1ccc(O)cc1
inactive: locus YAL021C, strain ccr4, stronger effect = lower value 0.995 | locus YAL026C, strain drs2, stronger effect = lower value 0.963 | locus YAL030W, strain snc1, stronger effect = lower value 0.989 | locus YAL040C, strain CLN3, stronger effect = lower value 0.988 | locus YBL061C, strain skt5, stronger effect = lower value 0.975 | locus YBR009C, strain hhf1, stronger effect = lower value 0.985 | locus YBR021W, strain FUR4, stronger effect = lower value 0.97 | locus YBR023C, strain chs3, stronger effect = lower value 0.98 | locus YBR171W, strain sec66, stronger effect = lower value 0.957 | locus YBR229C, strain ROT2, stronger effect = lower value 0.999 | locus YBR231C, strain swc5, stronger effect = lower value 0.961 | locus YBR279W, strain paf1, stronger effect = lower value 0.983 | locus YCL011C, strain gbp2, stronger effect = lower value 0.997 | locus YCL016C, strain dcc1, stronger effect = lower value 1.01 | locus YCL029C, strain bik1, stronger effect = lower value 1.01 | locus YCL061C, strain MRC1 (second series), stronger effect = lower value 1.01 | locus YCL069W, strain vba3, stronger effect = lower value 0.99 | locus YCR088W, strain abp1, stronger effect = lower value 0.972 | locus YDL005C, strain med2, stronger effect = lower value 0.972 | locus YDL035C, strain GPR1, stronger effect = lower value 1.01 | locus YDL040C, strain nat1, stronger effect = lower value 0.984 | locus YDL074C, strain BRE1, stronger effect = lower value 0.99 | locus YDL101C, strain DUN1, stronger effect = lower value 1 | locus YDL185W, strain tfp1, stronger effect = lower value 1 | locus YDL192W, strain arf1, stronger effect = lower value 1 | locus YDR001C, strain nth1, stronger effect = lower value 0.975 | locus YDR069C, strain doa4, stronger effect = lower value 0.945 | locus YDR101C, strain arx1, stronger effect = lower value 0.991 | locus YDR137W, strain rgp1, stronger effect = lower value 0.981 | locus YDR150W, strain NUM1, stronger effect = lower value 1.01 | locus YDR159W, strain sac3, stronger effect = lower value 0.905 | locus YDR162C, strain NBP2, stronger effect = lower value 1.01 | locus YDR195W, strain ref2 0.928 | locus YDR297W, strain sur2, stronger effect = lower value 0.978 | locus YDR318W, strain mcm21, stronger effect = lower value 0.997 | locus YDR334W, strain swr1, stronger effect = lower value 0.967 | locus YDR335W, strain msn5, stronger effect = lower value 0.983 | locus YDR363W, strain ESC2, stronger effect = lower value 1.01 | locus YDR388W, stronger effect = lower value 1 | locus YDR392W, strain spt3, stronger effect = lower value 0.935 | locus YDR502C, strain sam2, stronger effect = lower value 0.989 | locus YEL003W, strain gim4, stronger effect = lower value 0.969 | locus YEL037C, strain rad23, stronger effect = lower value 0.977 | locus YEL061C, strain CIN8 (second series), stronger effect = lower value 0.975 | locus YEL061C, strain CIN8, stronger effect = lower value 1 | locus YER002W, strain NOP16, stronger effect = lower value 0.994 | locus YER015W, strain faa2, stronger effect = lower value 0.994 | locus YER016W, strain bim1, stronger effect = lower value 0.985 | locus YER110C, stronger effect = lower value 0.993 | locus YER111C, strain swi4, stronger effect = lower value 0.981 | locus YER155C, strain BEM2 (second series), stronger effect = lower value 0.951 | locus YER155C, strain BEM2, stronger effect = lower value 1.01 | locus YER167W, strain BCK2, stronger effect = lower value 1 | locus YFR010W, strain ubp6, stronger effect = lower value 0.957 | locus YGL078C, strain dbp3, stronger effect = lower value 0.994 | locus YGL086W, strain mad1, stronger effect = lower value 0.966 | locus YGL167C, strain pmr1, stronger effect = lower value 0.972 | locus YGL173C, strain kem1, stronger effect = lower value 0.964 | locus YGL227W, strain vid30, stronger effect = lower value 0.978 | locus YGL240W, strain doc1, stronger effect = lower value 0.96 | locus YGL248W, strain PDE1, stronger effect = lower value 1.01 | locus YGL253W, strain hxk2, stronger effect = lower value 0.972 | locus YGR078C, strain PAC10, stronger effect = lower value 1.01 | locus YGR135W, strain pre9, stronger effect = lower value 0.997 | locus YGR229C, strain SMI1, stronger effect = lower value 1.01 | locus YGR252W, strain gcn5, stronger effect = lower value 1.01 | locus YHR013C, strain ard1, stronger effect = lower value 0.97 | locus YHR027C, strain rpn1, stronger effect = lower value 0.99 | locus YHR030C, strain SLT2, stronger effect = lower value 1 and 0.976 | locus YHR079C, strain IRE1 (second series), stronger effect = lower value 0.994 | locus YHR079C, strain IRE1, stronger effect = lower value 0.976 | locus YHR094C, strain hxt1, stronger effect = lower value 1.01 | locus YHR129C, strain ARP1, stronger effect = lower value 1.01 | locus YHR142W, strain chs7, stronger effect = lower value 0.982 | locus YHR200W, strain rpn10, stronger effect = lower value 1.03 | locus YIL066C, strain RNR3, stronger effect = lower value 1.01 | locus YIL073C, strain SPO22, stronger effect = lower value 0.985 | locus YIL125W, strain kgd1, stronger effect = lower value 0.985 | locus YIR030C, strain dcg1, stronger effect = lower value 0.996 | locus YJL092W, strain hpr5, stronger effect = lower value 0.973 | locus YJL095W, strain BCK1 (second series), stronger effect = lower value 0.978 | locus YJL095W, strain BCK1, stronger effect = lower value 1.01 and 0.995 | locus YJL115W, strain asf1, stronger effect = lower value 0.963 | locus YJL129C, strain trk1, stronger effect = lower value 0.967 | locus YJL134W, strain LCB3, stronger effect = lower value 1.01 | locus YJL154C, strain vps35, stronger effect = lower value 0.975 | locus YJL164C, strain tpk1, stronger effect = lower value 0.998 | locus YJL166W, strain qcr8, stronger effect = lower value 0.986 | locus YJL168C, strain set2, stronger effect = lower value 1 | locus YJL187C, strain SWE1 (second series), stronger effect = lower value 1.01 | locus YJL187C, strain SWE1, stronger effect = lower value 0.984 | locus YJR043C, strain POL32, stronger effect = lower value 1.02 | locus YJR066W, strain TOR1, stronger effect = lower value 0.932
